Source: PubChem BioAssay (EPA / NIEHS)
Inconclusive results are not listed. Calls of active or inactive are those of the source. Rule for the calls, unless noted: active = hit-call score of the fitted dose curve at least 0.9, where 1 is the maximum; inactive = score below 0.9.

Assays:
[1] = ATG_NF_kB_CIS: Attagene CIS-FACTORIAL HepG2 Assay for human Nuclear Factor Kappa B (NF-kB) (AID 2282991); conditions: HepG2 Attagene cis-factorial NF-kB reporter mRNA; actives raise or lower the signal
Outline: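 Multiplexed cis-reporter assay in transiently transfected HepG2. 24 h treatment; RNA isolated, RT-PCR, labelled fragments resolved by CE. DMSO baseline.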

[2] = ATG_NRF2_ARE_CIS: Attagene CIS-FACTORIAL HepG2 Assay for human Nuclear Factor Erythroid 2 Related Factor 2 (NFR2) response to Antioxidant Response Elements (ARE) (AID 2282992); conditions: HepG2 Attagene ARE/NRF2 reporter, transcription factor activity; actives raise or lower the signal
Outline: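 Endogenous transcription factor activity read out as reporter transcript levels (RT-PCR plus capillary electrophoresis, fluorescence) in transiently transfected HepG2 cells. Measured at 24 h after dosing; gain or loss of signal fitted versus DMSO.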

[3] = ATG_Oct_MLP_CIS: Attagene CIS-FACTORIAL HepG2 Assay for human Octamer-Binding Transcription Factor (Oct) (AID 2282993); conditions: HepG2 Attagene cis-factorial Oct reporter, mRNA; actives raise or lower the signal
Outline: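 HepG2 cells transiently transfected with cis-element-driven reporter transcription units (endogenous TF activity); 24 h compound exposure. Reporter mRNA quantified by RT-PCR, 6-FAM labelling, HpaI digestion and capillary electrophoresis; bidirectional fit versus DMSO baseline.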

[4] = molecular target: Cellular tumor antigen p53 (Homo sapiens) (UniProt P04637); experiment: ATG_p53_CIS: Attagene CIS-FACTORIAL HepG2 Assay for human p53 Transcription Factor (AID 2282994); conditions: HepG2 p53 cis-element reporter, Attagene mRNA; actives raise or lower the signal
Outline: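 Endogenous p53 activity read in transiently transfected HepG2 from a cis-element-driven reporter transcript after 24 h exposure. RNA reverse-transcribed, PCR-amplified, fluorescently labelled and sized by capillary electrophoresis; gain or loss fitted against DMSO baseline.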

[5] = BSK_3C_uPAR: BioMAP Diversity Plus: 3C Assay for Urokinase-type plasminogen activator receptor (uPAR) Biomarker Activity (AID 2282998); conditions: BioMAP 3C HUVEC, uPAR biomarker ELISA; actives raise or lower the signal
Outline: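 Primary human umbilical vein endothelial cells, 3C system; surface uPAR measured by ELISA 24 h after dosing. Cytotoxicity via SRB total protein in parallel cultures; bidirectional fit against DMSO.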

[6] = BSK_4H_Eotaxin3: BioMAP Diversity Plus: 4H Assay for Eotaxin 3 Biomarker Activity (AID 2283000); conditions: primary human endothelial cells (HUVEC); actives raise or lower the signal
Outline: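 HUVEC, 24 h post-dose, ELISA for Eotaxin-3/CCL26. Gain or loss of signal fitted bidirectionally vs DMSO baseline.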

[7] = molecular target: human Peroxisome Proliferator-activated Receptor alpha (PPARa), PPARA (gene 5465) (UniProt Q07869); experiment: ATG_PPARa_TRANS: Attagene TRANS-FACTORIAL HepG2 Assay for human Peroxisome Proliferator-activated Receptor alpha (PPARa) (AID 2283001; active = hit-call score of the fitted dose curve at least 0.9, where 1 is the maximum;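 for AC50: potency for gain of reporter signal over DMSO so agonist or activator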)
Outline: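 Exposure: 24 h, transiently transfected HepG2 cells. Endpoint: GAL4-UAS reporter mRNA, RT-PCR with capillary electrophoresis fluorescence. Baseline: DMSO; increases fitted.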

[8] = read-out: Intercellular Adhesion Molecule 1 (ICAM1), ICAM1 (gene 3383); experiment: BSK_3C_ICAM1: BioMAP Diversity Plus: 3C Assay for Intercellular Adhesion Molecule 1 (ICAM1) Biomarker Activity (AID 2283003); conditions: primary human endothelial cells (HUVEC); actives raise or lower the signal
Outline: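 ELISA read-out of ICAM-1; HUVEC (primary human), 3C system, 24 h post-dosing; bidirectional fit vs DMSO baseline.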

[9] = BSK_3C_Proliferation: Cell Proliferation Assessment in the BioMAP Diversity Plus: 3C Assay (AID 2283006); conditions: primary human endothelial cells (HUVEC);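 for AC50: potency may reflect either rise or fall in cell number versus DMSO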
Outline: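 HUVEC, sub-confluent; 48 h chemical exposure; 10% TCA fix, 0.1% SRB stain, A560 total protein. Gain or loss of signal fitted both directions vs DMSO control.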

[10] = molecular target: Peroxisome proliferator-activated receptor gamma (Homo sapiens) (UniProt P37231); experiment: ATG_PPARg_TRANS: Attagene TRANS-FACTORIAL HepG2 Assay for human Peroxisome Proliferator-activated Receptor-gamma (PPARg) (AID 2283007; active = hit-call score of the fitted dose curve at least 0.9, where 1 is the maximum)
Outline: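 Human hepatoma HepG2, transient MRTU transfection, 24 h treatment. mRNA reporter signal by RT-PCR plus capillary electrophoresis, fluorescence detection; fitted for increase over DMSO negative control.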

[11] = molecular target: Nuclear receptor subfamily 1 group I member 2 (Homo sapiens) (UniProt O75469); experiment: ATG_PXR_TRANS: Attagene TRANS-FACTORIAL HepG2 Assay for human Pregnane X Receptor (PXR) (AID 2283008; active = hit-call score of the fitted dose curve at least 0.9, where 1 is the maximum)
Outline: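 Transactivation by exogenous PXR–GAL4 fusion measured as reporter transcript induction after 24 h compound treatment of transfected human HepG2 cells. Read-out via RT-PCR and capillary electrophoresis of labelled fragments, fitted upward relative to DMSO.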

[12] = molecular target: Retinoic acid receptor RXR-alpha (Homo sapiens) (UniProt P19793); experiment: ATG_RXRa_TRANS: Attagene TRANS-FACTORIAL HepG2 Assay for human Retinoid X Receptor alpha (RXRa) (AID 2283012; active = hit-call score of the fitted dose curve at least 0.9, where 1 is the maximum)
Outline: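 Read-out: fluorescent reporter-transcript fragments quantified by capillary electrophoresis after RT-PCR. Transiently transfected HepG2 cells carrying GAL4-UAS reporters and NR-GAL4 chimeras were exposed to chemical for 24 h; activity scored as increase over DMSO.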

[13] = molecular target: human Retinoid X Receptor beta (RXRb), RXRB (gene 6257) (UniProt P28702); experiment: ATG_RXRb_TRANS: Attagene TRANS-FACTORIAL HepG2 Assay for human Retinoid X Receptor beta (RXRb) (AID 2283013; active = hit-call score of the fitted dose curve at least 0.9, where 1 is the maximum)
Outline: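 Read-out: reporter mRNA induction via RT-PCR plus capillary electrophoresis fluorescence, analysed as signal increase relative to DMSO. Cells were human HepG2, transiently transfected with GAL4-UAS reporter constructs and chimeric receptor-Gal4 fusions, dosed for 24 h.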

[14] = molecular target: human Thyroid Receptor alpha (THRa1), THRA (gene 7067) (UniProt P10827); experiment: ATG_THRa1_TRANS: Attagene TRANS-FACTORIAL HepG2 Assay for human Thyroid Receptor alpha (THRa1) (AID 2283014; active = hit-call score of the fitted dose curve at least 0.9, where 1 is the maximum)
Outline: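 HepG2 cells transiently transfected with multiplexed GAL4-UAS reporter units for exogenous chimeric THRa1-Gal4; reporter mRNA measured 24 h after dosing by RT-PCR, 6-FAM labelling, HpaI digestion and capillary electrophoresis. Gain-of-signal fitted versus DMSO baseline.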

[15] = BSK_3C_VCAM1: BioMAP Diversity Plus: 3C Assay for Vascular cell adhesion molecule 1 (VCAM1) Biomarker Activity (AID 2282999); conditions: BioMAP 3C HUVEC, VCAM1 ELISA, cytokine-stimulated; actives raise or lower the signal
Outline: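 Vascular primary endothelium (human umbilical vein) was exposed to chemicals and assayed 24 h later. VCAM-1 levels came from ELISA, with DMSO serving as baseline for bidirectional fitting.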

[16] = molecular target: human Peroxisome Proliferator-activated Receptor delta (PPARd), PPARD (gene 5467) (UniProt Q03181); experiment: ATG_PPARd_TRANS: Attagene TRANS-FACTORIAL HepG2 Assay for human Peroxisome Proliferator-activated Receptor delta (PPARd) (AID 2283002; active = hit-call score of the fitted dose curve at least 0.9, where 1 is the maximum)
Outline: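 Measured quantity: GAL4-UAS reporter transcript induction in HepG2 after 24 h chemical dosing, with NR-Gal4 chimeras supplied by transient transfection. Detection by RT-PCR and capillary electrophoresis; upward fit against DMSO.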

[17] = molecular target: human RAR-related Orphan Receptor gamma (RORg), RORC (gene 6097) (UniProt P51449); experiment: ATG_RORg_TRANS: Attagene TRANS-FACTORIAL HepG2 Assay for human RAR-related Orphan Receptor gamma (RORg) (AID 2283011; active = hit-call score of the fitted dose curve at least 0.9, where 1 is the maximum)
Outline: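 Readout: reporter transcript induction (RT-PCR, fluorescent primer extension, capillary electrophoresis) after 24 h compound exposure of transiently transfected HepG2 cells carrying a RORg-Gal4 chimera and GAL4-UAS reporters; DMSO served as baseline, with increasing signal fitted.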

[18] = BSK_3C_TissueFactor: BioMAP Diversity Plus: 3C Assay for Tissue Factor Biomarker Activity (AID 2282997); conditions: BioMAP 3C HUVEC, tissue factor biomarker readout; actives raise or lower the signal
Outline: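 Readout: Tissue Factor ELISA. Cells: human primary umbilical vein endothelium. Time: 24 h after dosing. Analysis: bidirectional fit, DMSO baseline.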

[19] = molecular target: human RAR-related Orphan Receptor beta (RORb), RORB (gene 6096) (UniProt Q92753); experiment: ATG_RORb_TRANS: Attagene TRANS-FACTORIAL HepG2 Assay for human RAR-related Orphan Receptor beta (RORb) (AID 2283010; active = hit-call score of the fitted dose curve at least 0.9, where 1 is the maximum)
Outline: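 HepG2, transient MRTU transfection (GAL4-UAS reporters, exogenous NR-Gal4 chimeras); 24 h compound exposure; total RNA → RT-PCR → 6-FAM primer extension → HpaI digest → CE fluorescence. Positive direction vs DMSO baseline.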

[20] = molecular target: human Retinoic Acid Receptor gamma (RARg), RARG (gene 5916) (UniProt P13631); experiment: ATG_RARg_TRANS: Attagene TRANS-FACTORIAL HepG2 Assay for human Retinoic Acid Receptor gamma (RARg) (AID 2283009; active = hit-call score of the fitted dose curve at least 0.9, where 1 is the maximum)
Outline: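 Readout: reporter transcript levels via RT-PCR, 6-FAM primer-extension labelling, HpaI digestion and capillary electrophoresis. Cells: HepG2 carrying transfected RARg-GAL4 chimera plus UAS reporter set. Dosing 24 h; DMSO negative control.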

Measured: AC50

Peroxisome proliferator-activated receptor gamma (Homo sapiens), sequence (P37231 whole entry, looked up): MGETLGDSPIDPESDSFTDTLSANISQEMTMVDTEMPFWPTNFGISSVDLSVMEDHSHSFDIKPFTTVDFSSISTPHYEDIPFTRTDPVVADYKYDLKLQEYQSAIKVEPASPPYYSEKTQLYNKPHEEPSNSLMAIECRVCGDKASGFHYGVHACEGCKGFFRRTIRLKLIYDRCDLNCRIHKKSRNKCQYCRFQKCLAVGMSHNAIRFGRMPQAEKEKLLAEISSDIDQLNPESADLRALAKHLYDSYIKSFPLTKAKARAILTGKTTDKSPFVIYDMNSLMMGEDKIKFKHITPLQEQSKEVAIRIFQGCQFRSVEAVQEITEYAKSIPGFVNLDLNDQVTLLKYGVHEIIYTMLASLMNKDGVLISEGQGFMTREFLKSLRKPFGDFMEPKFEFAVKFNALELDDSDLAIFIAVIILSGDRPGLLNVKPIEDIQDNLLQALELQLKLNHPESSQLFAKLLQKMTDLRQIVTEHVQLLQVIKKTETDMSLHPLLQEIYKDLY
Cellular tumor antigen p53 (Homo sapiens), sequence (P04637 whole entry, looked up): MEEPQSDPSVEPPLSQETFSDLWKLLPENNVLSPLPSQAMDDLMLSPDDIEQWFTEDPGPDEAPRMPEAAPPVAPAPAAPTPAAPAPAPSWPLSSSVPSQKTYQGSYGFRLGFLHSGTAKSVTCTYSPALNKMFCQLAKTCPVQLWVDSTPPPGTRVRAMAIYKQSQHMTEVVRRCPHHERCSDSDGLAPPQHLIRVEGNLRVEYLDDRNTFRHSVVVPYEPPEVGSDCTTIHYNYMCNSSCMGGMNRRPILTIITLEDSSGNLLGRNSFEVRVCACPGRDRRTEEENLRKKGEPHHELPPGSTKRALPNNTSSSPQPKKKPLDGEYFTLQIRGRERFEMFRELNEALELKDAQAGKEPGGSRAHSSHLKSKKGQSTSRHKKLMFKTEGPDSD
human Peroxisome Proliferator-activated Receptor alpha (PPARa), PPARA (gene 5465), sequence (Q07869 whole entry, looked up, the tested form may be a part): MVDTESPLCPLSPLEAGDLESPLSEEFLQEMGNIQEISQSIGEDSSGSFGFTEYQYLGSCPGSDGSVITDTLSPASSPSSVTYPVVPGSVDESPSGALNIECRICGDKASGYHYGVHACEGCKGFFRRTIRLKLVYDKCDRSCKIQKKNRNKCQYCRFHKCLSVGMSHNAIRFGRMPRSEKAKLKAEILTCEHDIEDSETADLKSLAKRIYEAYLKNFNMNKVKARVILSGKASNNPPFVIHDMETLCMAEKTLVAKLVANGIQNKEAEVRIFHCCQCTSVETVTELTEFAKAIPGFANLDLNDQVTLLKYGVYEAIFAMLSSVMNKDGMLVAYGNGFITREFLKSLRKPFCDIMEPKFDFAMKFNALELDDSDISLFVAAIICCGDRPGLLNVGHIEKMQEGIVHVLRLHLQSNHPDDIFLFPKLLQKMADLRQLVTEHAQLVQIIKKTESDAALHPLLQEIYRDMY
Retinoic acid receptor RXR-alpha (Homo sapiens), sequence (P19793 whole entry, looked up, the tested form may be a part): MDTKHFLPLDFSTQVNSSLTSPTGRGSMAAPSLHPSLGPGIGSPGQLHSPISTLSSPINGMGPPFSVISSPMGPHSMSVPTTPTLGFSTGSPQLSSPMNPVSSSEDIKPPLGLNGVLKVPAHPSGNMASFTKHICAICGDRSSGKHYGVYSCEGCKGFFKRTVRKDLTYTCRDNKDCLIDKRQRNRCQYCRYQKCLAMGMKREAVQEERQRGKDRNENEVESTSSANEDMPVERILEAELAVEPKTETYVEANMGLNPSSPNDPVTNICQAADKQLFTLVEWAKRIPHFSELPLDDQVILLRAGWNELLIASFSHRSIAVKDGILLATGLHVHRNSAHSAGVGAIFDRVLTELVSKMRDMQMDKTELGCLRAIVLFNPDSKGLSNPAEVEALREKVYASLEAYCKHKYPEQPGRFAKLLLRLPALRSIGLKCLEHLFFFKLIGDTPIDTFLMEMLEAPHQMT
human RAR-related Orphan Receptor beta (RORb), RORB (gene 6096), sequence (Q92753 whole entry, looked up, the tested form may be a part): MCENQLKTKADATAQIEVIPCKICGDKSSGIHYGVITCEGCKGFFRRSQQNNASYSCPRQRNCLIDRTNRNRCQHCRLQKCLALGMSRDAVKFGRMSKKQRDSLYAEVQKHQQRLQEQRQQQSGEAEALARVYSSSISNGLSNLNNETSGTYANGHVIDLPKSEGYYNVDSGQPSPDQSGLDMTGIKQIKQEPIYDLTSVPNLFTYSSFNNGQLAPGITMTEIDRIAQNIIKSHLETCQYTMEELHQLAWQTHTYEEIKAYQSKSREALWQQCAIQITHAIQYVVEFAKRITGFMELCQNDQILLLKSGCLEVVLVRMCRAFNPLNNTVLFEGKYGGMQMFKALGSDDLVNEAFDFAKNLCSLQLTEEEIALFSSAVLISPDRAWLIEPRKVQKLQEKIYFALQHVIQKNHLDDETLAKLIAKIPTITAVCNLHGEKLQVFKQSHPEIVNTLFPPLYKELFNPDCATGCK
human Thyroid Receptor alpha (THRa1), THRA (gene 7067), sequence (P10827 whole entry, looked up, the tested form may be a part): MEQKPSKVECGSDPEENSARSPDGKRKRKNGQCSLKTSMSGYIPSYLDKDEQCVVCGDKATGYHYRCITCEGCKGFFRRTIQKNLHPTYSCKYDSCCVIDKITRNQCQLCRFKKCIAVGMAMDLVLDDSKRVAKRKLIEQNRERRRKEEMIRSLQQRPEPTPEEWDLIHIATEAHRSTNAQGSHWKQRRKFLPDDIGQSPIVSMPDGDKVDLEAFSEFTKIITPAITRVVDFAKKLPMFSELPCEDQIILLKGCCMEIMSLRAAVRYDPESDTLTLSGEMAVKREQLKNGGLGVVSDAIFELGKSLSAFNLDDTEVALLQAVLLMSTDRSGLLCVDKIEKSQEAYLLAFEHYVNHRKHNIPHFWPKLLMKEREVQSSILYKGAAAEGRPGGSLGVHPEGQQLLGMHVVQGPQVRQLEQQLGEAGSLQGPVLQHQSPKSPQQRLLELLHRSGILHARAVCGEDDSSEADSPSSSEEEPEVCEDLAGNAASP
human Peroxisome Proliferator-activated Receptor delta (PPARd), PPARD (gene 5467), sequence (Q03181 whole entry, looked up, the tested form may be a part): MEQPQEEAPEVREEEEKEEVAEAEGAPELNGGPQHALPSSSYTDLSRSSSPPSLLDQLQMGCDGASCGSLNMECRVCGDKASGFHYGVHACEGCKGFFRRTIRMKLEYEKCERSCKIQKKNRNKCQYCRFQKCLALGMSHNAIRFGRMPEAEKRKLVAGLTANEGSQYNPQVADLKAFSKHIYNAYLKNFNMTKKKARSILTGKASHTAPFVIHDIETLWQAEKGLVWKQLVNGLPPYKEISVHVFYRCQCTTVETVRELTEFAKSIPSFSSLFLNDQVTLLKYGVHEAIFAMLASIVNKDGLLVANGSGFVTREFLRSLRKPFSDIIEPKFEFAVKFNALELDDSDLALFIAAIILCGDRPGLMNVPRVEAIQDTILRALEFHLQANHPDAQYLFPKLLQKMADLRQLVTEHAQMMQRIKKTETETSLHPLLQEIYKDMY
human RAR-related Orphan Receptor gamma (RORg), RORC (gene 6097), sequence (P51449 whole entry, looked up, the tested form may be a part): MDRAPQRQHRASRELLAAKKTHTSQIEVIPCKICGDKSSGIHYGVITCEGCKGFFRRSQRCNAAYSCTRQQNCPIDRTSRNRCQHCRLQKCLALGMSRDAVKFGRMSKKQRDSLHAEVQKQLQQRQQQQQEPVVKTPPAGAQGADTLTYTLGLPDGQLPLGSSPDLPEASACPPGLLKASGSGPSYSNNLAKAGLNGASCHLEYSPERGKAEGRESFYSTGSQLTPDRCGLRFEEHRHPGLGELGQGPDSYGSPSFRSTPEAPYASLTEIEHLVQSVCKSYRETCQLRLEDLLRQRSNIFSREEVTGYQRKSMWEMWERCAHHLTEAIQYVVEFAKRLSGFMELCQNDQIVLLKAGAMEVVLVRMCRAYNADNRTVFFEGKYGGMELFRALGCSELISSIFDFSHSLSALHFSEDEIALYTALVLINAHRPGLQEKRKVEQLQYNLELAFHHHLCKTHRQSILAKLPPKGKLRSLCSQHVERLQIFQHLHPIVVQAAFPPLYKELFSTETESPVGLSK
human Retinoic Acid Receptor gamma (RARg), RARG (gene 5916), sequence (P13631 whole entry, looked up, the tested form may be a part): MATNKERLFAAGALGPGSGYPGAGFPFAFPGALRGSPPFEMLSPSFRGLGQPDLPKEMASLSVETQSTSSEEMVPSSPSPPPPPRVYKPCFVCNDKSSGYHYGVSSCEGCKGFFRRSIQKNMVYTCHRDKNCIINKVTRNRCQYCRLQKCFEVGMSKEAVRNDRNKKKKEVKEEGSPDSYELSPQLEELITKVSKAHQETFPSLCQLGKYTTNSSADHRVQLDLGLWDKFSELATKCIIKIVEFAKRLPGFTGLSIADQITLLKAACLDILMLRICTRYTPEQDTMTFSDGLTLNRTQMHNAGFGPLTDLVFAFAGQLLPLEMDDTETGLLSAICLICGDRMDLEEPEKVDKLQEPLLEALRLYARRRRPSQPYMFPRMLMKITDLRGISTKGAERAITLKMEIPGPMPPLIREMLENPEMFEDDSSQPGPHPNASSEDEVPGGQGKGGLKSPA
human Retinoid X Receptor beta (RXRb), RXRB (gene 6257), sequence (P28702 whole entry, looked up, the tested form may be a part): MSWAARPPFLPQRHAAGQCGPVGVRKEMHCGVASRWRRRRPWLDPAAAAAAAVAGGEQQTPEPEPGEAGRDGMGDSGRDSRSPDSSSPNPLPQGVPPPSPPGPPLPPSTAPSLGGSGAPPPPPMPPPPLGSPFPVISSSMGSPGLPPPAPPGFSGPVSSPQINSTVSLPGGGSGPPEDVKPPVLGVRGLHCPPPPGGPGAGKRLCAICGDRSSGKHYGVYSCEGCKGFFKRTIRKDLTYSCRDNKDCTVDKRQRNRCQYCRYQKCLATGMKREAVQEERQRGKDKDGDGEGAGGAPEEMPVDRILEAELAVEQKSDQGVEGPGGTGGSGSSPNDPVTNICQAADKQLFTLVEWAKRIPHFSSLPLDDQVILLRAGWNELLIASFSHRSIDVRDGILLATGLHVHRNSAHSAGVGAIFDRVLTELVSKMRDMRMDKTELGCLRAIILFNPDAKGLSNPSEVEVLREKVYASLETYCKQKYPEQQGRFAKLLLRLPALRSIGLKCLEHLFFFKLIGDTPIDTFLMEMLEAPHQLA

C1N2CN3CN1CN(C2)C3
not listed: [15] | [16] | [17] | [18] | [19] | [20]
inactive: all other assays above

COc1cccc(-c2ccc(/C=C\CN3CCCCCC3)cc2Cl)c1
active: [2] 9.89 µM | [3] 11 µM | [5] 24.3 µM | [15] 33.1 µM | [6] 28 µM | [8] 33.5 µM | [9] 14.2 µM
not listed: [11] | [13] | [18] | [19] | [20]
inactive: all other assays above

On1ccccc1=S
inactive: [3] | [4] | [19] | [17] | [12] | [14]
active: [1] 10.2 µM | [2] 12.2 µM | [18] 18.6 µM | [5] 28.4 µM | [6] 16.1 µM | [8] 24 µM | [9] 4.91 µM

CC(C)CC(C)(O)C#CC(C)(O)CC(C)C (stereo not drawn)
active: [11] 11.9 µM
not listed: [7] | [10] | [15] | [16] | [17] | [18] | [19]
inactive: all other assays above

O=P(OC(CCl)CCl)(OC(CCl)CCl)OC(CCl)CCl
active: [3] 103 µM | [4] 39.3 µM | [9] 10.6 µM | [13] 26 µM
not listed: [11] | [12] | [16] | [17] | [18] | [19]
inactive: all other assays above

CCNc1ccccc1
not listed: [12] | [18] | [19]
inactive: all other assays above

CCc1cc(SCc2sc(-c3ccc(C(F)(F)F)cc3)nc2CN2CCN(c3ccc(OC)cc3)CC2)ccc1OCC(=O)O
active: [1] 20.2 µM | [2] 4.51 µM | [3] 8.42 µM | [5] 7.74 µM | [15] 27.7 µM | [6] 10.9 µM | [7] 0.0501 µM | [16] 0.00449 µM | [8] 29.9 µM | [9] 9.19 µM | [10] 0.0352 µM
inactive: [4] | [20] | [19] | [17] | [12]

CCN(C(=O)c1cc(C)cc(OC[C@H](C)Nc2ccncc2)c1)C(C)C
active: [2] 8.92 µM
not listed: [7] | [11] | [13] | [14] | [16] | [17] | [18]
inactive: all other assays above

Cc1c(-c2cccnc2)c2ccccc2n1CCCCC(=O)O
active: [1] 100 µM | [9] 17.4 µM | [10] 22.4 µM
not listed: [11] | [12] | [14] | [15] | [18] | [19]
inactive: all other assays above

CC(C)CCCCCCCOC(=O)CCCCC(=O)OCCCCCCCC(C)C
active: [13] 100 µM
not listed: [7] | [10] | [11] | [12] | [14] | [15] | [16] | [19]
inactive: all other assays above

C=CCCCCCCCCC(=O)O
active: [7] 26.7 µM | [10] 69.1 µM | [13] 74.8 µM
not listed: [11] | [14] | [15] | [16] | [17] | [18] | [19]
inactive: all other assays above

CCCCCCCCCCCCCCCO
active: [5] 35.6 µM | [15] 15.4 µM | [6] 36.5 µM | [9] 14.7 µM | [13] 27.5 µM
not listed: [11] | [14] | [18] | [19] | [20]
inactive: all other assays above

CCOC(=O)COc1ccc2c(c1)CC(NCC(O)c1cccc(Cl)c1)CC2 (stereo not drawn)
active: [4] 49.8 µM | [5] 28.5 µM | [6] 34.3 µM | [7] 33 µM | [8] 28.4 µM | [9] 15.3 µM | [10] 21.7 µM
not listed: [11] | [12] | [15] | [18]
inactive: all other assays above

NC(=O)NO
not listed: [7] | [10] | [11] | [12] | [13] | [14] | [15] | [20]
inactive: all other assays above

COCCOCCOCCOC
not listed: [16] | [17] | [18] | [19]
inactive: all other assays above
